KinaseGlo FLuc – Counterscreen for Luciferase (Kinase-Glo TM) Inhibition | hit rate 0.28% among 200,000 | Potency, µM (top dose mostly 38.3 µM), without a hit: at the highest dose activity change, negative = inhibition, usual class: inhibitors | Kinase-Glo luciferase, ATP luminescence, 8 min; note: nearly all actives have a fitted effect of over 60% in size
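Recombinant Kinase-Glo luciferase, 10 uM ATP (linear range), luciferin; imidazole pH 7.2 / KCl / MgCl2 / Tween / BSA buffer; 8 min RT; luminescence.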
RORgamma inh – qHTS for inhibitors of ROR gamma transcriptional activity | Potency, µM (top dose mostly 53.6 µM), inactives show at the top dose activity change, negative = inhibition, actives largely listed as inhibitors | hit rate 5.4% among 310,000 | AID 2551, 2010 | Nuclear receptor ROR-gamma (Mus musculus), P51450 | Drosophila S2 Gal4-RORgamma UAS-luciferase reporter, 20 h; note: nearly all actives have a fitted effect of over 60% in size
Target sequence (P51450 whole entry, looked up, the tested form may be a part): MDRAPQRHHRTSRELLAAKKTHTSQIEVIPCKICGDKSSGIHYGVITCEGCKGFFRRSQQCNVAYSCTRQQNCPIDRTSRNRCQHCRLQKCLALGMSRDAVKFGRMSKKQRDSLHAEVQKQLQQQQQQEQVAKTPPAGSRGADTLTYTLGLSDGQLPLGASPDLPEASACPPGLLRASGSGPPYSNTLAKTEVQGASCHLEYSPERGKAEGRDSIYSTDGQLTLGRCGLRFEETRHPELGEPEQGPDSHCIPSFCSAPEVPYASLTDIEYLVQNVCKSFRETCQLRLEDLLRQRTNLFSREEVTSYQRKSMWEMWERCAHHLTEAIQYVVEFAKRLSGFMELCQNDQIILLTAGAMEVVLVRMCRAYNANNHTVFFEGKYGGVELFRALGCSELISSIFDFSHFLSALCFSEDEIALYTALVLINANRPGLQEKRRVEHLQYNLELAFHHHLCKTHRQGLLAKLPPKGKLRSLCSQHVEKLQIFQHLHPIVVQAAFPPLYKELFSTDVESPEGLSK
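In this cell-based reporter format, copper sulfate (700 uM final) drives Gal4–ROR gamma fusion expression from a metallothionein promoter in Drosophila Schneider cells; compounds preincubated 1 hr, reporter read after 20 hr at ambient temperature.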
Gal4-VP16 FLuc – VP16 counterscreen qHTS for inhibitors of ROR gamma transcriptional activity; Drosophila S2 Gal4-VP16 UAS-luciferase, luminescence, 20 h; hit rate 3.5% among 310,000; Potency, µM (series often up to 53.6 µM), for the others: at the highest dose activity, negative = inhibition, usual class: inhibitors; AID 2546, 2010;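 note: Gal4-VP16 expression switched on by copper sulfate through the metallothionein promoter; nearly all actives have a fitted effect of over 50% in size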
Starred values were filed as active, the others as inactive; u = inconclusive; x = not tested or not shown; [ ] = remark or other dose. This is a sample that favours compounds with a hit; in the whole collection about 6.4% have one here. Calls come from the whole dose curve; as a rule, active = well fitted curve in the direction sought with a large enough effect; inconclusive = small, poorly fitted or top-dose-only effect, or another doubt; inactive = no such curve, though single readings can be large; an effect the other way counts as inactive or inconclusive. % is set by controls: 0 for no effect and ±100 for the full control effect; potency is the fitted concentration of half-maximal effect.

SMILES	KinaseGlo FLuc	RORgamma inh	Gal4-VP16 FLuc
CC(OC(=O)c1cccs1)C(=O)Nc1nc(-c2ccccc2)cs1 (centres undefined)	0.4%	u	6.2%
COc1ccc(C2CCCN2C(=S)Nc2cccc(Cl)c2C)cc1OC (centres undefined)	-0.4%	u	u
COc1cc(/C=N/O)ccc1OCc1ccc(C(=O)O)cc1	-20.9%	1µM*	3.98µM*
CCCCc1ccc(NC(=S)NCC2CCCO2)cc1 (centres undefined)	0.7%	2.82µM*	u
COc1cccc(C(=O)Cn2c(NCCO)nc3ccccc32)c1	0.2%	43.2%	-11.2%
Cn1nc([N+](=O)[O-])nc1Sc1cccc2cccnc12	-2.8%	11.2µM*	17.8µM*
O=C(Nc1nc(-c2ccc(F)cc2)cs1)c1cnccn1	3.3%	2.24µM*	u
Cc1[nH]c2ccccc2c1/C=N/NC(=S)NCc1ccccc1	-0.6%	11.2µM*	u
C/C=C\C1=C(CO)C(=O)C2O[C@]2(CC=C(C)C)C1=O (some centres undefined)	x	7.8%[10 µM]	-3.4%[10 µM]
CC(C)C1C(=O)N(S(C)(=O)=O)[C@H]2CCN(C(=O)/C=C/CN3CCCCC3)[C@@H]12 (some centres undefined)	x	19.9%	3.8%
CCN(CC)S(=O)(=O)c1cccc(-c2n[nH]c(=S)n2Cc2ccccc2)c1	0.9%	u	-2.0%
O=C(Cc1cccc(C(F)(F)F)c1)NCC(=O)Nc1cc(Cl)ccc1Cl	x	-9.5%	9.7%
CN(CCC#N)C(=O)CC(Cc1ccccc1)C1CCOC(C)(C)C1 (centres undefined)	x	-0.8%	-13.2%
N#C/C(=C\c1ccco1)c1nc2ccccc2s1	u	-42.6%	u
CC(=O)Nc1ccc(/C=C2\CCc3ccccc3C2=O)cc1	x	-44.6%	u
COc1cc(C(=O)OC2CSCC2NC(=O)c2ccccc2)cc(OC)c1OC (centres undefined)	1.6%	6.2%	-9.3%
O=C(O)c1ccc2c(c1)C(=O)N([C@H](Cc1c[nH]c3ccccc13)C(=O)O)C2=O	x	4.4%	1.2%
O=C(Nc1ccc(NC(=O)c2cccc([N+](=O)[O-])c2)cc1)c1cccc([N+](=O)[O-])c1	x	10.0%	-7.4%
COCCN=C1NN=C(c2ccc(NC(C)=O)cc2)CS1	2.8%	u	2.9%
COc1cc(Nc2nc3ccccc3nc2NS(=O)(=O)c2ccc([N+](=O)[O-])cc2)cc(OC)c1OC	x	4.47µM*	5.01µM*
COc1ccc(Br)cc1/C=N/NC(=O)c1cc(Br)ccc1O	0.0%	-7.6%	-8.6%
COc1cccc(-c2ccnc3[nH]n(-c4ccccc4)c(=O)c23)c1	x	27.9%	8.1%
Cc1ccccc1CN1CCN(Cc2ccc3cccc(F)c3n2)CC1CCO (centres undefined)	x	3.5%	2.9%
CCCCNC(=S)N=Nc1c(O)[nH]c2ccccc12	0.8%	2.24µM*	5.62µM*
Cc1cccc(N2CC(C(=O)Nc3ccc(S(=O)(=O)Nc4nccs4)cc3)CC2=O)c1C (centres undefined)	x	12.7%	-1.7%
SMILES	KinaseGlo FLuc	RORgamma inh	Gal4-VP16 FLuc
OCC(CBr)(CBr)CBr	x	28.1%	8.1%
N#CCCn1cc(/C=N/NC(N)=S)c(-c2ccc(Br)cc2)n1	2.4%	0.224µM*	0.501µM*
Cc1ccccc1NC(=O)Cc1nc(COC(=O)CNS(=O)(=O)c2cccc(Br)c2)cs1	x	-25.5%	-0.5%
CCn1c2ccccc2c2nc3ccccc3nc21	-5.5%	-7.0%	-2.3%
CCCCCCCC[N+](CCCCCCCC)(CCCCCCCC)CCCCCCCC	x	4.47µM*	2µM*
COc1ccccc1-c1c(C)nn2c(N3CCOCC3)cc(C)nc12	x	40.9%	-2.7%
BrC/C=C/CBr	x	13.0%	1.7%
O=C(Nc1cccc(Cl)c1)NC1CCN(C2CCCCC2)C1 (centres undefined)	x	4.9%	8.0%
COc1cccc(CNc2cnc3ccccc3c2)c1O	-3.8%	u	10µM*
Cc1nn2c(N3CCCC3)cc(C(C)C)nc2c1-c1ccccc1	3.5%	14.1µM*	-1.5%
CC(C)(C)c1ccc(/C=N/Nc2nncn2N)cc1	x	-33.0%	u
COc1ccc(/C=C2\SC(=S)N(CCC(=O)NCCCN3CCOCC3)C2=O)cc1	x	8.7%	19.0%
COc1ccc(NC(=O)[C@H](C)NC(=O)C2CCN(S(=O)(=O)c3ccc(C)cc3)CC2)cc1	x	0.8%	4.2%
CC(=O)Nc1ccc(S(=O)(=O)Nc2ccc3c(c2)C(=O)OC3)cc1	-0.6%	u	11.2µM*
O=C(Nc1cccc(O)c1)c1cc(-c2cccs2)on1	x	2µM*	3.55µM*
CN(C)C(=S)NC(=O)C12CC3CC(C)(CC(C)(C3)C1)C2	x	5.01µM*	22.4µM*
O=C(N/N=C/c1c(F)cccc1Cl)C1CC1	x	1.6%	-8.3%
Clc1ccc(C2=NNC(=NCc3ccccc3)SC2)cc1	1.0%	5.01µM*	u
COc1ccccc1-c1nnc(SCC(=O)Nc2c(Cl)cccc2Cl)o1	-6.2%	10.5%	-15.1%
COc1cc2ccccc2cc1C(=O)Nc1ccc(Cc2ccncc2)cc1	-1.4%	25.8%	1.6%
Cc1cc2c(cc1S(=O)(=O)N1CC(C)CC(C)C1)OCC(=O)N2 (centres undefined)	x	-10.0%	-0.3%
Cc1cc(C(=O)Nc2ncn[nH]2)ccc1[N+](=O)[O-]	-1.5%	u	u
CC(=O)c1ccc(NC(=O)[C@@H]2CCCN2C(=O)OC(C)(C)C)cc1	x	-0.7%	24.5%
OC(c1cccs1)c1nccc2ccccc12 (centres undefined)	-2.0%	-5.9%	4.9%
S=c1[nH]nc(-c2ccccn2)n1/N=C/c1ccccc1	0.6%	u	-3.2%
SMILES	KinaseGlo FLuc	RORgamma inh	Gal4-VP16 FLuc
CCCCC(=O)NC(c1ccco1)c1cc(Cl)c2cccnc2c1O (centres undefined)	-3.0%	-0.1%	0.3%
Cc1nn(C)c(Cl)c1NC(=O)OCc1ccc(Cl)cc1Cl	0.4%	u	8.91µM*
COc1ccc(-c2csc(=Nc3ccccc3)n2CCO)cc1	3.1%	u	-16.1%
Cn1c(=O)oc2cc(S(=O)(=O)N3CCC(C(=O)NCc4ccccc4Cl)CC3)ccc21	x	-24.9%	-19.3%
CCCCc1nc2cc(C(=O)NCc3cn(C)nc3C)ccc2o1	x	1µM*	0.0631µM*
CC(C)C[C@H](NC(=O)C1OC1C(=O)O)C(=O)NCCCCN=C(N)N (some centres undefined)	-9.3%	x	x
CC(/C=C/c1ccc2c(c1)OCO2)=N/NC(=O)c1ccncc1	x	5.62µM*	17.8µM*
N/N=C1/CC(=O)NC(=O)N1	0.3%[7.66 µM]	x	x
Cc1ccc(NC(=O)COC(=O)c2ccc([N+](=O)[O-])o2)cc1S(=O)(=O)N1CCCCCC1	-2.6%	-44.4%	19.0%
C/C(Cn1nnc([N+](=O)[O-])n1)=N\NC(=O)c1ccc(O)cc1	x	2.82µM*	7.94µM*
COc1ccc(CCN(C)C(=S)NC(=O)c2ccc(F)cc2Cl)cc1OC	-1.0%	1.58µM*	3.98µM*
CC(=O)N1C=Cc2c(c(C)c3c([nH]c4ccccc43)c2C)C1	x	-2.1%	-2.0%
CC(=O)Nc1ccc(NC(=O)c2nc(S(=O)(=O)Cc3ccccc3)ncc2Cl)cc1	x	2.24µM*	0.355µM*
CCCc1cc(=O)oc2cc(OCC(=O)NC3CC(C)(C)NC(C)(C)C3)ccc12	x	-18.4%	5.0%
